Experimental data taken from paper PMC5540273 (PLoS ONE, 2017).

The molecules below were run on ABL1-nonphosphorylated. Conditions: concentration: 1 μM, replicates: in singlicate; n = 1.
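Further: KINOMEscan kinase panel screen.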

| Structure (SMILES) | %Inh |
| --- | --- |
| Cn1cc(-c2[nH]c3cc(NC(=O)[C@H](N)C4CCCCC4)cc4c3c2C=NNC4=O)cn1 | 95.7% |
| COc1ccc(CNC(=O)NC2CCN(c3ccnc(Nc4ccc(F)cc4)n3)CC2)cc1 [GSK1379788] | 0% |
| COc1cccc(NC(=O)NC2CCN(c3ccnc(Nc4cc(OC)c(OC)c(OC)c4)n3)C2)c1 (centres unmarked) [GSK1379763] | 0% |
| O=C(Nc1n[nH]c2nc(-c3ccc(O)cc3)ccc12)C1CC1 [SB-710363] | 88% |
| CN1CCN(CCCNc2nccc(-c3c(-c4ccc(F)cc4)nn4cc(C(F)(F)F)ccc34)n2)CC1 [GW621581] | 0% |
| c1ccc(-c2n[nH]cc2Nc2ccnc3ccccc23)nc1 [GW694077] | 0% |
| CCc1ccc(-c2ccc3c(c2)-c2c(cnn2C)S(=O)(=O)N3C)cc1 | 7% |
| NCCCC(NC(=O)c1cc(Br)c(-c2ccnc3[nH]ccc23)s1)c1ccccc1.O=C(O)C(F)(F)F.O=C(O)C(F)(F)F (centres unmarked) [GSK1287544] | 0% |
| Nc1ncc(-c2cccnc2)c2scc(-c3ccc4c(c3)CCN4C(=O)Cc3ccccc3)c12 [GSK683281] | 94.1% |
| Cl.c1ccc(-c2ccc3c(Nc4ccc5[nH]ncc5c4)ccnc3c2)nc1 [GW440137] | 63% |
| Cc1ccc(C)c(NC(=O)NC2CCN(c3ccnc(Nc4ccc(F)cc4)n3)C2)c1 (centres unmarked) [GSK1379720] | 0% |
| COc1cc(Nc2nccc(-c3c(-c4cccc(NC(=O)c5c(F)cccc5F)c4)nn4ccccc34)n2)cc(OC)c1OC [GSK323521] | 52% |
| Fc1ccc(-c2ncn(C3CCNCC3)c2-c2ccnc(Oc3ccc(-c4ccccc4)cc3)n2)cc1 [SB-245391] | 1% |
| COc1cc(Nc2ncc3c(C)nc(-c4cc5ccccc5[nH]4)n3n2)cc(OC)c1OC [GW869516] | 32% |
| Clc1ccc(-c2nn3ncccc3c2-c2ccnc(Nc3ccc4c(c3)OCCO4)n2)cc1 [GW829116] | 61% |
| c1ccc(-c2cnc3nccnn23)cc1 [AH20685] | 0% |
| O=C(Nc1ccccc1F)NC1CCN(c2ccnc(Nc3ccc(F)cc3)n2)CC1 [GSK1379800] | 0% |
| Cc1occc1-c1ncc(OC[C@@H](N)Cc2c[nH]c3ccccc23)cc1-c1ccc2[nH]nc(C)c2c1.O=C(O)C(F)(F)F [GSK682037] | 13% |
| C[C@@H]1CC[C@@H](C(=O)Nc2ccccc2)CN1c1cc(-c2ccc3c(N)n[nH]c3c2)nc(N)n1 [GSK2286062] | 0% |
| COc1cc(Nc2nccc(-c3c(-c4cccc(NC(=O)c5c(F)cccc5F)c4)nn4ncccc34)n2)cc(OC)c1OC [GSK327238] | 92.9% |
| C[C@@H](Oc1cc(-n2cnc3cc(-c4ccnc(NCCS(C)(=O)=O)c4)ccc32)sc1C(N)=O)c1ccccc1Cl [GSK907232] | 0% |
| CN1CCN(Cc2cccc(-c3ccc4c(Nc5ccc(Oc6ccccc6)cc5)ccnc4c3)c2)CC1 [GW578342] | 91.6% |
| Cc1ccc(S(=O)(=O)Nc2ccc(Nc3nccc(Nc4cccc5[nH]ncc45)n3)cc2)cc1 [GSK581271] | 11% |

What follows are molecules tested on ABL1-phosphorylated. Conditions: concentration: 1 μM, replicates: in singlicate; n = 1.

| Structure (SMILES) | %Inh |
| --- | --- |
| Cl.c1ccc(-c2ccc3c(Nc4ccc5[nH]ccc5c4)ccnc3c2)nc1 [GW440138] | 94.1% |
| Nc1n[nH]c2cnc(-c3ccccc3)cc12 [SB-642124] | 0% |
| CN(C)Cc1ccc(-c2ccc3c(Nc4ccc(Oc5ccccn5)cc4)ccnc3c2)o1 [GW567148] | 32% |
| CC(C)(C)c1ccc2nccc(Nc3cccc(O)c3)c2c1 [GW856795] | 85% |
| O=c1[nH]cc(-c2ccc(N3CCOCC3)cc2)c2sc(-c3cn[nH]c3)cc12 [GSK2276055] | 0% |
| O=C(Nc1n[nH]c2cc(-c3ccoc3)ccc12)C1CC1 [SB-738481] | 0% |
| CC(=O)N1CCN(c2ccc(Nc3nccc(-c4sc(C(C)C)nc4-c4cccc(NS(=O)(=O)c5cccc(Cl)c5)c4)n3)cn2)CC1 [GSK1660437] | 35% |
| COc1cc2c(cc1OCCN1CCNCC1)ncc1c3ccc(C#N)cc3[nH]c21 | 55% |
| Oc1cc(Nc2ccnc3cc(I)ccc23)ccc1F [GW552771] | 99.6% |
| COc1cccc(C2=C(Nc3ccc(Cl)c(C(=O)O)c3)C(=O)NC2=O)c1 [SB-390769] | 100% |
| O=C(Nc1cccc(-c2nn3ccccc3c2-c2ccnc(Nc3cccc(F)c3)n2)c1)c1c(F)ccc(F)c1Cl [GSK357952] | 0% |
| O=C(Nc1cccc(Oc2ccc3nc(NC(=O)C4CC4)cn3n2)c1)c1ccccc1C(F)(F)F | 90% |
| CSc1cccc2c(-c3ccncn3)c(-c3ccc(F)cc3)nn12 [GW514786] | 0% |
| Cn1cc(-c2[nH]c3cc(NC(=O)[C@H](N)C4CCCCC4)cc4c3c2C=NNC4=O)cn1 | 97.5% |
| COc1ccc(CNC(=O)NC2CCN(c3ccnc(Nc4ccc(F)cc4)n3)CC2)cc1 [GSK1379788] | 0% |
| COc1cccc(NC(=O)NC2CCN(c3ccnc(Nc4cc(OC)c(OC)c(OC)c4)n3)C2)c1 (centres unmarked) [GSK1379763] | 0% |
| O=C(Nc1n[nH]c2nc(-c3ccc(O)cc3)ccc12)C1CC1 [SB-710363] | 74% |
| CN1CCN(CCCNc2nccc(-c3c(-c4ccc(F)cc4)nn4cc(C(F)(F)F)ccc34)n2)CC1 [GW621581] | 0% |

| Structure (SMILES) | %Inh |
| --- | --- |
| c1ccc(-c2n[nH]cc2Nc2ccnc3ccccc23)nc1 [GW694077] | 0% |
| CCc1ccc(-c2ccc3c(c2)-c2c(cnn2C)S(=O)(=O)N3C)cc1 | 0% |
| NCCCC(NC(=O)c1cc(Br)c(-c2ccnc3[nH]ccc23)s1)c1ccccc1.O=C(O)C(F)(F)F.O=C(O)C(F)(F)F (centres unmarked) [GSK1287544] | 0% |
| Nc1ncc(-c2cccnc2)c2scc(-c3ccc4c(c3)CCN4C(=O)Cc3ccccc3)c12 [GSK683281] | 54% |
| Cl.c1ccc(-c2ccc3c(Nc4ccc5[nH]ncc5c4)ccnc3c2)nc1 [GW440137] | 73% |
| Cc1ccc(C)c(NC(=O)NC2CCN(c3ccnc(Nc4ccc(F)cc4)n3)C2)c1 (centres unmarked) [GSK1379720] | 0% |
| COc1cc(Nc2nccc(-c3c(-c4cccc(NC(=O)c5c(F)cccc5F)c4)nn4ccccc34)n2)cc(OC)c1OC [GSK323521] | 0% |
| Fc1ccc(-c2ncn(C3CCNCC3)c2-c2ccnc(Oc3ccc(-c4ccccc4)cc3)n2)cc1 [SB-245391] | 16% |
| COc1cc(Nc2ncc3c(C)nc(-c4cc5ccccc5[nH]4)n3n2)cc(OC)c1OC [GW869516] | 24% |
| Clc1ccc(-c2nn3ncccc3c2-c2ccnc(Nc3ccc4c(c3)OCCO4)n2)cc1 [GW829116] | 7% |
| c1ccc(-c2cnc3nccnn23)cc1 [AH20685] | 0% |
| O=C(Nc1ccccc1F)NC1CCN(c2ccnc(Nc3ccc(F)cc3)n2)CC1 [GSK1379800] | 0% |
| Cc1occc1-c1ncc(OC[C@@H](N)Cc2c[nH]c3ccccc23)cc1-c1ccc2[nH]nc(C)c2c1.O=C(O)C(F)(F)F [GSK682037] | 33% |
| C[C@@H]1CC[C@@H](C(=O)Nc2ccccc2)CN1c1cc(-c2ccc3c(N)n[nH]c3c2)nc(N)n1 [GSK2286062] | 0% |
| COc1cc(Nc2nccc(-c3c(-c4cccc(NC(=O)c5c(F)cccc5F)c4)nn4ncccc34)n2)cc(OC)c1OC [GSK327238] | 24% |
| C[C@@H](Oc1cc(-n2cnc3cc(-c4ccnc(NCCS(C)(=O)=O)c4)ccc32)sc1C(N)=O)c1ccccc1Cl [GSK907232] | 0% |
| CN1CCN(Cc2cccc(-c3ccc4c(Nc5ccc(Oc6ccccc6)cc5)ccnc4c3)c2)CC1 [GW578342] | 20% |
| Cc1ccc(S(=O)(=O)Nc2ccc(Nc3nccc(Nc4cccc5[nH]ncc45)n3)cc2)cc1 [GSK581271] | 31% |
